Consider 39 compounds from PubChem BioAssay (NCI).

Structures are written as SMILES. This is part of a sample that, as a whole, favours compounds with a hit. Of some 79,000 tested, about 15% had one in any assay. Active and inactive are the calls of the source. Rule as the data show it: active = growth inhibition above about 70%; inactive = the rest.

One assay is described as follows: NCI Yeast Anticancer Drug Screen. Data for the rad52 strain (AID 147).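 Also: 0% = growth of vehicle-treated control cultures.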 The following applies: S. cerevisiae rad52 mutant growth inhibition; at 33.0 µM; stronger effect = higher value. In short, it runs like this:
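Read-out: growth inhibition versus vehicle-treated controls. Cells were a DNA repair-deficient yeast strain treated with compounds.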
For the compound `CSc1nnc(SC)nn1`, the growth inhibition was 52% (inactive).

Consider `COc1cc(/C=C2\CCC/C(=C\c3ccc(O)c(OC)c3)C2=O)ccc1O`, for which the growth inhibition was 11% (inactive).

Consider `CN(C)CCNC(=O)c1cccc2cc([N+](=O)[O-])ccc12`, for which the growth inhibition is 92% (active).

For `CCC(C)(C)c1ccc(Oc2cccc(C(=O)O)c2)cc1`, the growth inhibition is 59% (inactive).

Turning to `CCCCCCSc1ncnc2[nH]ncc12`, the growth inhibition is -1% (inactive).

As for `CC(=O)Nc1ccc(/C=C/[N+](=O)[O-])cc1`, the growth inhibition was 69% (inactive).

For the compound `CCOC(=O)c1[nH]n(-c2ccccc2)c(=O)c1C=NC(=S)C(N)=S`, the growth inhibition is 71% (active).

On to `CCCC(O)C1CC(C(C)C)CCC1C` (stereo unspecified), for which the growth inhibition was 7% (inactive).

Regarding `O=[n+]1c2ccccc2n([O-])c2cc(Br)ccc21`, the growth inhibition was 98% (active).

Consider `CN(C)CCNC(=O)c1cccc2c1Oc1c(cccc1[N+](=O)[O-])O2`, for which the growth inhibition was 59% (inactive).

For `Nc1ncc(-c2ccc(Br)cc2)s1`, the growth inhibition was 92% (active).

Take `Cc1cc2cc3cc(C)c(N)cc3nc2cc1N`: the growth inhibition was 77% (active).

For `CC12C(=O)OC(=O)C(c3ccccc31)c1ccccc12`, the growth inhibition was -4% (inactive).

With `c1ccc2c(OCC3CO3)cccc2c1` (stereo unspecified), the growth inhibition was 86% (active).

For the compound `CCOC(=N)c1ccc(O)c(OC)c1`, the growth inhibition is 0% (inactive).

As for `Nc1cc(N)c(N=Nc2cccc3c(S(=O)(=O)O)cccc23)cc1N=Nc1cc([N+](=O)[O-])ccc1O`, the growth inhibition is -23% (inactive).

As to `COC(=O)Oc1cc(Cl)c(Cl)cc1Cl`, the growth inhibition is 4% (inactive).

Consider `O=C(O)C1CC(c2ccccc2)=NN1c1ccccc1` (stereo unspecified), for which the growth inhibition is 58% (inactive).

Turning to `COc1cc([C@@H]2c3cc4c(cc3[C@@H](Nc3ccc(NC(=O)c5cc([N+](=O)[O-])cn5C)cc3)[C@H]3COC(=O)[C@H]23)OCO4)cc(OC)c1O`, the growth inhibition was 91% (active).

Turning to `O=C(O)c1ccccc1/C=N/N=C1c2ccccc2-c2ccccc21`, the growth inhibition is 0% (inactive).

Consider `O=C1CC(=O)c2ccccc21`, for which the growth inhibition is 9% (inactive).

As for `Nc1ncnc2c1ncn2C1OC(CO)CC1O` (stereo unspecified), the growth inhibition is 71% (active).

Still in this assay, the particulars now being: S. cerevisiae rad52 mutant growth inhibition; at 100.0 µM; stronger effect = higher value.
As for `CS(=O)(=O)SCc1ccc([N+](=O)[O-])cc1`, the growth inhibition was 97% (active).

For the compound `Cc1csc(=S)n1OC(=O)NC1CCCCC1`, the growth inhibition was 99% (active).

Consider `CCOc1ccc(NC(=O)C2=C(C)NC(C)=C(C(=O)Nc3ccc(OCC)cc3)C2c2cccc([N+](=O)[O-])c2)cc1`, for which the growth inhibition was 82% (active).

Take `CC(C)(C)N=C(NO)c1ccccc1`: the growth inhibition is 68% (inactive).

For the compound `CCCCC/C(=C(\C#N)C(=O)OCC)c1ccccc1`, the growth inhibition was 9% (inactive).

As for `O=C(NCCCl)Sc1ccc(Cl)cc1`, the growth inhibition was 99% (active).

`O=C1Nc2ccc(Br)cc2C1=Nc1ccc2c(c1)OCO2`: the growth inhibition is 2% (inactive).

Consider `CCC(C)OC(=O)Nc1ccc(C)c(NC(=O)OC(C)CC)c1` (stereo unspecified), for which the growth inhibition is 96% (active).

Turning to `O=C(O)c1cc2ccc(Cl)cc2c(O)c1C1=CCCCC1`, the growth inhibition was 78% (active).

Consider `CN(C)Cc1cc(N=Nc2ccc(Cl)cc2)ccc1OC(=O)c1ccccc1`, for which the growth inhibition is 17% (inactive).

In the case of `CN1CCN(C(=O)/C=C/C(=O)c2ccccc2)CC1`, the growth inhibition was 86% (active).

Regarding `CCCC/C=C/C(C)(C(=O)OCC)C(=O)OCC`, the growth inhibition was 22% (inactive).

Turning to `Cc1nc(-c2cc3cc([N+](=O)[O-])ccc3oc2=O)cs1`, the growth inhibition is 97% (active).

As for `Cc1nc2ccccc2nc1NNc1ccccc1`, the growth inhibition was 24% (inactive).

Regarding `CN(C)[C@@H]1C(=O)C(C(N)=O)=C(O)[C@@]2(O)C(=O)C3=C(O)c4c(O)cccc4C[C@H]3C[C@@H]12`, the growth inhibition was 98% (active).

With `COc1ccc(NC(=O)CC2SC(=Nc3ccccc3C)NC2=O)c([N+](=O)[O-])c1` (stereo unspecified), the growth inhibition was 75% (active).

For the compound `COc1cc(O)c2c(c1O)C(=O)c1cc(C)ncc1C2=O`, the growth inhibition is 72% (active).

With `CSc1nnc(SC)nn1`, the growth inhibition is 98% (active).

On to `COc1cc(/C=C2\CCC/C(=C\c3ccc(O)c(OC)c3)C2=O)ccc1O`, for which the growth inhibition was 4% (inactive).

Regarding `CN(C)CCNC(=O)c1cccc2cc([N+](=O)[O-])ccc12`, the growth inhibition is 96% (active).

As for `CCC(C)(C)c1ccc(Oc2cccc(C(=O)O)c2)cc1`, the growth inhibition is 68% (inactive).

As to `CCCCCCSc1ncnc2[nH]ncc12`, the growth inhibition is -1% (inactive).

As to `CC(=O)Nc1ccc(/C=C/[N+](=O)[O-])cc1`, the growth inhibition was 97% (active).

On to `CCOC(=O)c1[nH]n(-c2ccccc2)c(=O)c1C=NC(=S)C(N)=S`, for which the growth inhibition was 97% (active).

As for `CCCC(O)C1CC(C(C)C)CCC1C` (stereo unspecified), the growth inhibition was 43% (inactive).

`O=[n+]1c2ccccc2n([O-])c2cc(Br)ccc21`: the growth inhibition is 98% (active).

Regarding `CN(C)CCNC(=O)c1cccc2c1Oc1c(cccc1[N+](=O)[O-])O2`, the growth inhibition was 93% (active).

For the compound `Nc1ncc(-c2ccc(Br)cc2)s1`, the growth inhibition is 98% (active).

For `Cc1cc2cc3cc(C)c(N)cc3nc2cc1N`, the growth inhibition is 96% (active).

With `CC12C(=O)OC(=O)C(c3ccccc31)c1ccccc12`, the growth inhibition is 3% (inactive).

Consider `c1ccc2c(OCC3CO3)cccc2c1` (stereo unspecified), for which the growth inhibition was 94% (active).

`CCOC(=N)c1ccc(O)c(OC)c1`: the growth inhibition was -2% (inactive).

For `Nc1cc(N)c(N=Nc2cccc3c(S(=O)(=O)O)cccc23)cc1N=Nc1cc([N+](=O)[O-])ccc1O`, the growth inhibition was 56% (inactive).

Regarding `COC(=O)Oc1cc(Cl)c(Cl)cc1Cl`, the growth inhibition is 9% (inactive).

As for `O=C(O)C1CC(c2ccccc2)=NN1c1ccccc1` (stereo unspecified), the growth inhibition is 95% (active).

Consider `COc1cc([C@@H]2c3cc4c(cc3[C@@H](Nc3ccc(NC(=O)c5cc([N+](=O)[O-])cn5C)cc3)[C@H]3COC(=O)[C@H]23)OCO4)cc(OC)c1O`, for which the growth inhibition is 93% (active).

Consider `O=C(O)c1ccccc1/C=N/N=C1c2ccccc2-c2ccccc21`, for which the growth inhibition is 2% (inactive).

For the compound `O=C1CC(=O)c2ccccc21`, the growth inhibition is 50% (inactive).

Turning to `Nc1ncnc2c1ncn2C1OC(CO)CC1O` (stereo unspecified), the growth inhibition is 91% (active).
